In all, about 2,300 compounds went through this assay and about 1,700 (74%) were called active. So high a share suggests a set chosen from earlier hits. The list shows a part of the results. Results with a measured potency or affinity are listed apart. A number with no mark means an inactive call. How the calls were made is not given here.
Assay: Confirmatory growth inhibition assay, Mycobacterium tuberculosis H37Rv, absence of glycerol (AID 449764);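 further: growth read after 7 days of incubation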
Settings: no glycerol; series mostly up to 100 µM; inhibition: at the top concentration

Row | Structure (SMILES) | inhibition [%]
1 | C=CCn1c(Cc2cccs2)nnc1SCC(=O)Nc1ccc(C(=O)OCC)cc1 | 0.82
2 | CCCCCCCC(=O)N/N=C(/C)c1c(O)cc(C)oc1=O | -9.85
3 | CN1CCN(CC/C=C2/c3ccccc3Sc3ccc(S(=O)(=O)N(C)C)cc32)CC1 | -1.39
4 | O=c1oc2cc(O)ccc2c2ccccc12 | -2.92
5 | CCCCCOc1ccc(N2C(=O)C3C4C=CC(C3C2=O)N(C)C4=O)cc1 (stereo not drawn) | -6.07
6 | O=c1c2cc(-c3ccccc3)sc2ncn1/N=C/c1ccco1 | 26.1
7 | O=C(NC1CCCCC1)C(c1ccc2ncccc2c1)N(Cc1ccco1)C(=O)c1ccc2c(c1)OCCO2 (stereo not drawn) | 4.79
8 | CCCCc1ccc(NC=C2C(=O)OC3(CCCCC3)OC2=O)cc1 | 1.5
9 | O=C(Nc1ccc(N2CCOCC2)c(Cl)c1)c1c(F)c(F)c(F)c(F)c1F | 16.1
10 | Cc1cc(N2CCCCC2)n2ncc(-c3ccc(Cl)cc3)c2n1 | 4.56
11 | CCSCc1nnc(SCC(=O)Nc2cccc(SC)c2)n1C | 0.62
12 | Cc1ccc(C(=O)N/N=C/C=C/c2ccccc2)cc1 | -6.65
13 | Cc1nn(Cc2ccccc2)c(C)c1C(=O)OCC(=O)c1cc(C)n(CC(F)(F)F)c1C | 2.72
14 | CCCCCC(=O)Nc1cccc2ccccc12 | 24.4
15 | Cc1cc(C)c2nc(N3CCCC(C(=O)N4CCN(c5ncccn5)CC4)C3)sc2c1 (stereo not drawn) | -1.73
16 | Cc1c(NC(=O)c2ccc([N+](=O)[O-])o2)cccc1-c1nc2ncccc2o1 | -10.9
17 | CCCCCOC(=O)Nc1nnc(CCCCC)s1 | -0.7
18 | C/C(CC(=O)Nc1ccc(C)c(Cl)c1)=N\NC(=O)Cc1cnc(N)s1 | 21.7
19 | Cc1ccc(N/N=C/C=C/c2ccco2)cc1 | 13.8
20 | CCOC(=O)N1CCN=C1SCc1ccc(C(F)(F)F)cc1 | 3.73
21 | O=C(CSc1nc2ccccc2[nH]1)N1c2ccccc2Sc2ccccc21 | 4.61
22 | CCOC(=O)Oc1ccc2oc(C)c(C(=O)OCCOC)c2c1 | 7.24
23 | C=CC[N@@+]12CC[C@]34c5ccccc5N5/C=C6\C7N(/C=C(\C53)[C@@H](C[C@@H]41)/C(=C/CO)C2)c1ccccc1[C@@]71CC[N@@+]2(CC=C)C/C(=C\CO)[C@@H]6C[C@@H]12 (stereo partly drawn) | 15.8
24 | CCOC(=O)c1c(CN2CCN(Cc3ccccc3)CC2)n(C)c2cc(Br)c(OC)cc12 | 2.08
25 | O=C1N[C@@H](Cc2ccccc2)C(=O)N2[C@H]3Nc4ccccc4[C@@]3([C@]34C[C@H]5C(=O)N[C@@H](Cc6ccccc6)C(=O)N5[C@H]3Nc3ccccc34)C[C@@H]12 | 27.3
26 | CCC(=O)c1coc2ccc(O)cc12 | 3.23
27 | CC(C)NCC(O)c1ccc(O)c(O)c1 (stereo not drawn) | -0.07

Row | Structure (SMILES) | inhibition [%]
28 | CCc1ccc(-n2nc3cc(C)c(N)cc3n2)cc1 | 9.43
29 | CCOc1ccc(N2C(=O)CS/C2=C(\C(Cl)=C(Cl)Cl)[N+](=O)[O-])cc1 | -1.12
30 | CC(=O)c1c(C)n([O-])c2cc(F)c(F)cc2[n+]1=O | -9.5
31 | CCCCn1c(-c2ccc(C(C)(C)C)cc2)nc2cc3[nH]c(=O)c(C(C)C)nc3cc21 | 4.74
32 | Cc1nn(-c2ccccc2)c(N2CCCC2)c1/C=N/Nc1ccc(S(N)(=O)=O)cc1[N+](=O)[O-] | 14.3
33 | CC(=O)/C(=N\Nc1ccc(C)cc1)N1CCOCC1 | 1.57
34 | Cc1ccc(C(=O)CCC(=O)OCC(=O)Nc2c(C)nn(-c3ccccc3)c2C)cc1 | -6.34
35 | CCCCCn1c(CN2CCN(c3cccc(Cl)c3)CC2)nc2c1c(=O)[nH]c(=O)n2C | 11.1
36 | CSc1cccc(N=C2C(=O)Nc3ccccc32)c1 | -2.79
37 | Cc1ccc(Sc2ccc(/C=C3/C(=O)NN(c4ccccc4)C3=O)o2)cc1 | -5.58
38 | COc1cccc(C(=O)/C=C2\Sc3ccccc3N2C)c1 | 8.66
39 | Fc1ccc(-c2nnc(CSc3nnc(-c4cccs4)o3)o2)cc1 | 1.3
40 | CC/C(=C\C(=O)c1cccnc1)Nc1ccc(C)c(C)c1 | 10.2
41 | C=C(C)C1CC=C(C)/C(=N/NC(=O)CNc2ccc(OCC)cc2)C1 (stereo not drawn) | -7.09
42 | Cc1[nH]nc2nc3c(c(OC(=O)c4ccccc4)c12)c(=O)n(C)c(=O)n3C | -48
43 | O=C1CC(Nc2ccc3ccccc3c2)C(=O)N1Cc1ccccc1 (stereo not drawn) | -40.4
44 | O=C(COC(=O)C1CCN(c2ccc(C(F)(F)F)cn2)CC1)Nc1ccc(F)cc1[N+](=O)[O-] | 3.56
45 | Cc1ccc(N=Nc2c(C)[nH]n(C(N)=S)c2=O)cc1 | 0.95
46 | O=C(Nc1cccc(C(F)(F)F)c1)c1ccc2nc(-c3ccco3)c(-c3ccco3)nc2c1 | -1.75
47 | Nc1cccc(-c2cc3ccccc3oc2=O)c1 | 0.03
48 | CC(C)c1nnc(NC(=O)CCC(=O)N2CCN(c3ccc(Cl)cc3)CC2)s1 | 18
49 | CCCC(=O)Nc1sc2c(c1C#N)CCCCC2 | -7.16
50 | O=[N+]([O-])c1ccc(COc2ccc(-c3[nH]ncc3-c3ccc(Cl)cc3)c(O)c2)cc1 | -5.46
51 | Cc1nc(S/C(=C/c2ccc(-c3ccc(Cl)cc3)o2)C(=O)O)n[nH]1 | 0.99
52 | Cc1ccc(NN=C2c3ccccc3-c3ccccc32)cc1 | -1.03
53 | CN1CCC(=NNC(=O)C(=O)Nc2ccccc2F)CC1 | -0.59

Reference: PubChem BioAssay AID449764 (Southern Research Specialized Biocontainment Screening …, 2010)
